Measured values taken from PubChem BioAssay.
Active and inactive are the calls of the source. Cut-off read from the data, not from the text of the source, unless noted: active = inhibition above about 28%; inactive = the rest.

tested on: not listed separately; test: StAR promoter reporter inhibitors, counter-screen for LRH-1 inverse agonist project, cell-based, luminescence, high throughput (AID 651611); details: StAR promoter luciferase reporter counterscreen, at 3.6 µM, hits give high values

SMILES	inhibition
CC(O)(c1cccnc1)c1nc(-c2cccc(C#N)c2)cs1 (stereo not given)	5.87% (inactive)
Cc1ccc(NC(=O)CSc2sc3c(O)cc(=O)[nH]c3c2C#N)c(F)c1	7.65% (inactive)
COc1ccc(Oc2ccccc2/C=N/O)cc1	2.42% (inactive)
Cc1nc2ccccc2n1/N=C/c1ccc([N+](=O)[O-])o1	16.3% (inactive)
CCCCCOc1ccc(NC(=O)CSc2cccc3cccnc23)cc1	-12.7% (inactive)
c1cncc(-c2nc(N3CCCCCC3)c3ccccc3n2)c1	20.8% (inactive)
O=C(CC1C(=O)NCCN1C(=S)Nc1ccccc1)Nc1ccc2c(c1)OCCO2 (stereo not given)	10.3% (inactive)
COc1ccc(-c2sc(C(=O)c3ccc(Cl)cc3Cl)cc2CC(=O)O)cc1	17.8% (inactive)
Cc1c(C)c2ccc(OCC(=O)N3CCN(C(=O)C4COc5ccccc5O4)CC3)cc2oc1=O (stereo not given)	14.4% (inactive)
O=C(CNc1cccc2ccccc12)N/N=C/c1ccc([N+](=O)[O-])o1	27.6% (inactive)
COc1ccc(OCc2nnc3n2N=C(c2ccc(C)cc2)CS3)cc1	-0.29% (inactive)
CN1CCN(/N=C/c2nc(-c3cccc([N+](=O)[O-])c3)n3ccccc23)CC1	-4.33% (inactive)
Cc1cc(Cl)ccc1NC(=O)CN1C(=O)C(=O)N(C2CCCC2)C1=O	5.58% (inactive)
COc1cccc(-c2nc(NCC3CCCO3)c3ccccc3n2)c1O (stereo not given)	31.9% (active)
COc1cc(C(=O)Nc2ccccc2C2COC(=O)C2=N)cc(OC)c1OC (stereo not given)	8.92% (inactive)
O=C(Nc1ccc(N2CCN(Cc3ccccc3F)CC2)cc1)c1ccc([N+](=O)[O-])o1	28.7% (active)
O=C(Nc1ccc(Cc2ccncc2)cc1)c1cccc([N+](=O)[O-])c1	-10.2% (inactive)
CC(=O)Nc1ccc(-c2c(C)cc3oc(=O)cc(-c4ccccc4)c3c2C)cc1	15.9% (inactive)
O=C(Nc1c(Cl)ccc2nsnc12)c1ccc([N+](=O)[O-])o1	17.1% (inactive)
CC1(C(=O)NCc2ccco2)Cc2c(-c3ccccc3)ccnc2O1 (stereo not given)	42% (active)

SMILES	inhibition
COc1cc2cc(C(=O)NC(C)c3cccc4ccccc34)c(N)nc2cc1OC (stereo not given)	34.5% (active)
O=Cc1ccc(N2CCCCCC2)cc1	3.14% (inactive)
CCN(Cc1ccccc1)c1ccc(/C=N/N2CCOCC2)cc1	-41.2% (inactive)
COc1ccc(CC(NC(C)=O)C(=O)NC2CCN(c3nnnn3-c3ccccc3)CC2)cc1 (stereo not given)	10.5% (inactive)
Cc1cc(SC#N)cc(C)c1NC(=O)CCl	27.4% (inactive)
CC1CCCC(C)N1C(=O)COC(=O)Cc1ccc(F)cc1 (stereo not given)	-0.44% (inactive)
COC(=O)c1cc2c(-c3ccccc3)cc3ccccn3c-2c1C(=O)OC	11.5% (inactive)
O=C(Nc1ccc2oc(-c3ccncc3)nc2c1)c1ccc([N+](=O)[O-])o1	34.1% (active)
CC(C)=NOc1cc(NC(=O)CCl)cc([N+](=O)[O-])c1	37.5% (active)
NC(=S)N/N=C/c1ccc(-n2nncc2-c2ccc(Cl)cc2)cc1	12% (inactive)
COc1ccc(NC(=O)CN2C(=O)C(C)SC(C)C2=O)c(OC)c1 (stereo not given)	4.55% (inactive)
CC(=O)Nc1ccc(NC(=O)CSc2nnnn2C2CCCCC2)cc1	17% (inactive)
CCOc1cc2c(cc1OCC)C(c1ccc(OC)cc1)N(c1ccccc1)C(=O)C2 (stereo not given)	-4.63% (inactive)
O=C(N/N=C/c1ccc([N+](=O)[O-])o1)c1ccccc1-n1cccc1	32.3% (active)
Cc1c(NC(=O)C(C)OC(=O)c2ccc([N+](=O)[O-])s2)c(=O)n(-c2ccccc2)n1C (stereo not given)	20% (inactive)
Cc1cc(C)c(C(N)=O)c(Nc2cccc3ccccc23)n1	1.09% (inactive)
Cc1onc(-c2c(F)cccc2Cl)c1C(=O)Nc1cccc2nsnc12	8.33% (inactive)
Oc1[nH]c2ccccc2c1N=NC(=S)N1CCOCC1	74.8% (active)
COc1ccc(S(=O)(=O)N2CCCCC2)cc1NC(=O)c1ccc([N+](=O)[O-])o1	25.8% (inactive)
O=C(CSc1ccccn1)Nc1nonc1[N+](=O)[O-]	10.8% (inactive)

molecular target: Nuclear receptor subfamily 5 group A member 2 (Homo sapiens) (UniProt O00482); test: NR5A2 activity suppression in reporter cells – cell-based, luminescence, confirmation (AID 651613; in the data active = inhibition above about 42%;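 note: HEK293T cells co-transfected with LRH-1 and StAR promoter luciferase reporter; 0% = vehicle wells and 100% = parental cells lacking receptor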); details: cell-based LRH-1 luciferase reporter, inverse agonism; at 3.6 µM; hits give high values
Sequence (O00482 whole entry, looked up): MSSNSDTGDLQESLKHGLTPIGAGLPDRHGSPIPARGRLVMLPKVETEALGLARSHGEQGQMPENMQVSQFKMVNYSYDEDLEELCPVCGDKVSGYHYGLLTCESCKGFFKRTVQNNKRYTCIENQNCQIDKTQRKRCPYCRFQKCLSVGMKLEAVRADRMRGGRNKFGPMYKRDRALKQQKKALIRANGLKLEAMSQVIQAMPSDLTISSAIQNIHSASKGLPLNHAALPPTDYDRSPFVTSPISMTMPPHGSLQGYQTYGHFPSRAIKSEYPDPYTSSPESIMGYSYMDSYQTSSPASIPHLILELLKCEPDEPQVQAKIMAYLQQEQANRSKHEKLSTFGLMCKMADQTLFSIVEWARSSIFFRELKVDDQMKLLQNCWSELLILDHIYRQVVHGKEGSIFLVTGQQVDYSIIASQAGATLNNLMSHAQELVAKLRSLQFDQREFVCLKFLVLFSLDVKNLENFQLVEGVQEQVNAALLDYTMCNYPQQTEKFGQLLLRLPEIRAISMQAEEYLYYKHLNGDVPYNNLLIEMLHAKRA

SMILES	inhibition
CC(O)(c1cccnc1)c1nc(-c2cccc(C#N)c2)cs1 (stereo not given)	53.4% (active)
Cc1ccc(NC(=O)CSc2sc3c(O)cc(=O)[nH]c3c2C#N)c(F)c1	57.1% (active)
COc1ccc(Oc2ccccc2/C=N/O)cc1	57% (active)
Cc1nc2ccccc2n1/N=C/c1ccc([N+](=O)[O-])o1	70.9% (active)
CCCCCOc1ccc(NC(=O)CSc2cccc3cccnc23)cc1	42.7% (active)
c1cncc(-c2nc(N3CCCCCC3)c3ccccc3n2)c1	56.4% (active)
O=C(CC1C(=O)NCCN1C(=S)Nc1ccccc1)Nc1ccc2c(c1)OCCO2 (stereo not given)	53.8% (active)
COc1ccc(-c2sc(C(=O)c3ccc(Cl)cc3Cl)cc2CC(=O)O)cc1	42.2% (active)
Cc1c(C)c2ccc(OCC(=O)N3CCN(C(=O)C4COc5ccccc5O4)CC3)cc2oc1=O (stereo not given)	60.4% (active)
O=C(CNc1cccc2ccccc12)N/N=C/c1ccc([N+](=O)[O-])o1	56.1% (active)
COc1ccc(OCc2nnc3n2N=C(c2ccc(C)cc2)CS3)cc1	26.3% (inactive)
CN1CCN(/N=C/c2nc(-c3cccc([N+](=O)[O-])c3)n3ccccc23)CC1	38.9% (inactive)
Cc1cc(Cl)ccc1NC(=O)CN1C(=O)C(=O)N(C2CCCC2)C1=O	50.9% (active)
COc1cccc(-c2nc(NCC3CCCO3)c3ccccc3n2)c1O (stereo not given)	64.7% (active)
COc1cc(C(=O)Nc2ccccc2C2COC(=O)C2=N)cc(OC)c1OC (stereo not given)	45.5% (active)
O=C(Nc1ccc(N2CCN(Cc3ccccc3F)CC2)cc1)c1ccc([N+](=O)[O-])o1	70.6% (active)
O=C(Nc1ccc(Cc2ccncc2)cc1)c1cccc([N+](=O)[O-])c1	52.4% (active)
CC(=O)Nc1ccc(-c2c(C)cc3oc(=O)cc(-c4ccccc4)c3c2C)cc1	57.9% (active)
O=C(Nc1c(Cl)ccc2nsnc12)c1ccc([N+](=O)[O-])o1	65.1% (active)
CC1(C(=O)NCc2ccco2)Cc2c(-c3ccccc3)ccnc2O1 (stereo not given)	36.3% (inactive)

SMILES	inhibition
COc1cc2cc(C(=O)NC(C)c3cccc4ccccc34)c(N)nc2cc1OC (stereo not given)	43.9% (active)
O=Cc1ccc(N2CCCCCC2)cc1	57.1% (active)
CCN(Cc1ccccc1)c1ccc(/C=N/N2CCOCC2)cc1	26% (inactive)
COc1ccc(CC(NC(C)=O)C(=O)NC2CCN(c3nnnn3-c3ccccc3)CC2)cc1 (stereo not given)	45.1% (active)
Cc1cc(SC#N)cc(C)c1NC(=O)CCl	52.8% (active)
CC1CCCC(C)N1C(=O)COC(=O)Cc1ccc(F)cc1 (stereo not given)	47.2% (active)
COC(=O)c1cc2c(-c3ccccc3)cc3ccccn3c-2c1C(=O)OC	62.3% (active)
O=C(Nc1ccc2oc(-c3ccncc3)nc2c1)c1ccc([N+](=O)[O-])o1	63.7% (active)
CC(C)=NOc1cc(NC(=O)CCl)cc([N+](=O)[O-])c1	56.3% (active)
NC(=S)N/N=C/c1ccc(-n2nncc2-c2ccc(Cl)cc2)cc1	51.6% (active)
COc1ccc(NC(=O)CN2C(=O)C(C)SC(C)C2=O)c(OC)c1 (stereo not given)	44% (active)
CC(=O)Nc1ccc(NC(=O)CSc2nnnn2C2CCCCC2)cc1	57.9% (active)
CCOc1cc2c(cc1OCC)C(c1ccc(OC)cc1)N(c1ccccc1)C(=O)C2 (stereo not given)	3.16% (inactive)
O=C(N/N=C/c1ccc([N+](=O)[O-])o1)c1ccccc1-n1cccc1	71.6% (active)
Cc1c(NC(=O)C(C)OC(=O)c2ccc([N+](=O)[O-])s2)c(=O)n(-c2ccccc2)n1C (stereo not given)	23.3% (inactive)
Cc1cc(C)c(C(N)=O)c(Nc2cccc3ccccc23)n1	2% (inactive)
Cc1onc(-c2c(F)cccc2Cl)c1C(=O)Nc1cccc2nsnc12	52.1% (active)
Oc1[nH]c2ccccc2c1N=NC(=S)N1CCOCC1	78.3% (active)
COc1ccc(S(=O)(=O)N2CCCCC2)cc1NC(=O)c1ccc([N+](=O)[O-])o1	74.9% (active)
O=C(CSc1ccccn1)Nc1nonc1[N+](=O)[O-]	16.9% (inactive)
